Data on eight compounds can be found in PubChem BioAssay (NCI).

Each structure is given as a SMILES string. Compounds without any hit were thinned out: in the full panel of roughly 83,000, 20% have a hit.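 The test compound was applied at a single concentration to cells in 96-well plates for 48 hours, and percent growth was recorded.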 Values without a mark were called inactive. Active and inactive are the calls of the source. The calls were made as follows: active = growth percent below 10; inactive = the rest.

Some test systems named below: SR leukemia; RPMI-8226 leukemia; OVCAR-8 ovarian; OVCAR-5 ovarian; OVCAR-4 ovarian; SK-OV-3 ovarian; IGROV1 ovarian; HS 578T breast; NCI/ADR-RES ovarian; T-47D breast; BT-549 breast; MDA-MB-435 melanoma; SW-620 colon; MCF7 breast; HCT-116 colon; HCC-2998 colon; KM12 colon.
Holding throughout (assay): NCI-60 one-dose screen, 48 h (100 = growth as untreated, 0 = no growth, -100 = all killed)
Details in all cases: 10 µM unless noted

As to `O=C(c1ccc(O)c(C(=O)N2Cc3ccc(OCCC[P+](c4ccccc4)(c4ccccc4)c4ccccc4)cc3C2)c1)N1Cc2cccc(F)c2C1`, the growth is 54.5% in the assay on SR leukemia; 31.8% in the assay on RPMI-8226 leukemia; 77.5% with OVCAR-8 ovarian; 102% in the assay on OVCAR-5 ovarian; 91.4% with OVCAR-4 ovarian; 114% in the assay with SK-OV-3 ovarian. Also, the growth with IGROV1 ovarian is 43.8%; in the assay with HS 578T breast it was 72.4%; with NCI/ADR-RES ovarian, 108%; in the assay on T-47D breast, 38.7%; with BT-549 breast, 65.9%; in the assay with MDA-MB-435 melanoma, 57.1%. In addition, the growth with SW-620 colon was 76.2%; in the assay on MCF7 breast it was 51.9%; in the assay with HCT-116 colon, 96.9%; in the assay with HCC-2998 colon, 68.4%; in the assay on KM12 colon it was 57.8%.
On to `CN(C)CCCOc1ccc2c(c1)CN(C(=O)c1cc(C(=O)N3Cc4cccc(F)c4C3)ccc1O)C2`, for which the growth in the assay on SR leukemia was 96.8%; in the assay with RPMI-8226 leukemia it was 98.9%; with OVCAR-8 ovarian, 101%; in the assay on OVCAR-5 ovarian, 108%; in the assay with OVCAR-4 ovarian it was 99%; in the assay with SK-OV-3 ovarian, 112%. The growth in the assay with IGROV1 ovarian is 113%; in the assay on HS 578T breast it was 92.9%; in the assay with NCI/ADR-RES ovarian it was 107%; in the assay on T-47D breast, 100%; in the assay on BT-549 breast, 125%; in the assay on MDA-MB-435 melanoma, 103%. The growth with SW-620 colon was 105%; in the assay with MCF7 breast it was 83.2%; with HCT-116 colon, 106%; with HCC-2998 colon, 114%; in the assay on KM12 colon, 106%.
Consider `Cc1cc(C)c(N2C(=O)CC(Nc3ccc(Cl)cc3Cl)C2=O)c(C)c1` (stereo unspecified), for which the growth with SR leukemia is 97.5%; in the assay on RPMI-8226 leukemia it was 99.9%; in the assay on OVCAR-8 ovarian, 101%; in the assay on OVCAR-5 ovarian, 100%; with OVCAR-4 ovarian it was 102%; in the assay with SK-OV-3 ovarian, 108%. The growth was 104% in the assay with IGROV1 ovarian; 95.8% with HS 578T breast; 107% with NCI/ADR-RES ovarian; 93.7% in the assay on T-47D breast; 112% with BT-549 breast; 102% with MDA-MB-435 melanoma. The growth was 102% in the assay with SW-620 colon; 91% in the assay with MCF7 breast; 104% with HCT-116 colon; 118% in the assay on HCC-2998 colon; 105% with KM12 colon.
Regarding `COc1cc(-c2nc(SC(C)C)n(C(C)C)c(=O)c2C#N)ccc1OCc1ccccc1`, the growth is 39.9% with SR leukemia; 78.4% in the assay with RPMI-8226 leukemia; 77% in the assay with OVCAR-8 ovarian; 93.2% in the assay with OVCAR-5 ovarian; 4.7% (active) in the assay on OVCAR-4 ovarian; 103% with SK-OV-3 ovarian. In addition, the growth with IGROV1 ovarian was 67.1%; with HS 578T breast, 70.1%; in the assay with NCI/ADR-RES ovarian it was 76%; in the assay with T-47D breast, 52.6%; in the assay with BT-549 breast, 93.8%; with MDA-MB-435 melanoma, 85%. Further, the growth in the assay with SW-620 colon was 52.4%; in the assay on MCF7 breast it was 75.3%; in the assay with HCT-116 colon, 42.9%; in the assay with HCC-2998 colon it was 87.6%; in the assay with KM12 colon, 95.1%.
On to `CCOC(=O)c1c(Nc2ccccc2)nn2c(-c3cccs3)ccnc12`, for which the growth in the assay on SR leukemia was 63.5%; with RPMI-8226 leukemia, 66.2%; in the assay with OVCAR-8 ovarian it was 92.2%; in the assay on OVCAR-5 ovarian, 90.3%; in the assay on OVCAR-4 ovarian it was 91.7%; with SK-OV-3 ovarian, 83.2%. In addition, the growth in the assay on IGROV1 ovarian was 91.3%; in the assay with HS 578T breast it was 90.2%; in the assay on NCI/ADR-RES ovarian, 87.4%; with T-47D breast it was 79.2%; with BT-549 breast, 109%; in the assay with MDA-MB-435 melanoma, 87.5%. The growth in the assay on SW-620 colon is 88.7%; in the assay on MCF7 breast, 90.5%; with HCT-116 colon, 78%; in the assay with HCC-2998 colon, 100%; in the assay on KM12 colon, 82.1%.
On to `COc1cccc2c1CN(C(=O)c1ccc(O)c(C(=O)N3Cc4ccc(OCCC[P+](c5ccccc5)(c5ccccc5)c5ccccc5)cc4C3)c1)C2`, for which the growth with SR leukemia was 35.3%; with RPMI-8226 leukemia, 26.2%; in the assay with OVCAR-8 ovarian, 79.5%; in the assay on OVCAR-5 ovarian it was 123%; with OVCAR-4 ovarian, 84%; in the assay on SK-OV-3 ovarian, 112%. Moreover, the growth in the assay on IGROV1 ovarian is 43.9%; with HS 578T breast it was 49.5%; in the assay with NCI/ADR-RES ovarian it was 103%; in the assay on T-47D breast it was 37.6%; in the assay with BT-549 breast, 65.9%; with MDA-MB-435 melanoma, 32%. Further, the growth in the assay on SW-620 colon was 70.5%; with MCF7 breast it was 17.9%; in the assay on HCT-116 colon, 80.8%; in the assay on HCC-2998 colon, 47.9%; in the assay on KM12 colon, 44.4%.
Take `Cc1cc(C)c2sc(=O)n(Cc3nnc(SCCC(=O)O)o3)c2n1`: the growth in the assay with SR leukemia was 79.2%; in the assay with RPMI-8226 leukemia, 99.8%; with OVCAR-8 ovarian it was 104%; with OVCAR-5 ovarian it was 99.4%; in the assay with OVCAR-4 ovarian, 108%; with SK-OV-3 ovarian it was 105%. For the same compound, the growth in the assay on IGROV1 ovarian was 102%; with HS 578T breast, 103%; in the assay with NCI/ADR-RES ovarian it was 102%; in the assay with T-47D breast, 89.5%; in the assay with BT-549 breast, 123%; in the assay with MDA-MB-435 melanoma, 103%. Also, the growth was 103% in the assay on SW-620 colon; 97% with MCF7 breast; 103% with HCT-116 colon; 104% in the assay on HCC-2998 colon; 106% in the assay with KM12 colon.
Consider `NS(=O)(=O)c1ccc(Nc2nc(SCC(=O)c3ccc(Cl)cc3)nc3c2CCCC3)cc1`, for which the growth with SR leukemia was 26.9%; in the assay with RPMI-8226 leukemia, 42.8%; in the assay on OVCAR-8 ovarian it was 52.3%; with OVCAR-5 ovarian it was 88.3%; in the assay on OVCAR-4 ovarian, 47.7%; in the assay with SK-OV-3 ovarian, 101%. Moreover, the growth with IGROV1 ovarian is 84.8%; with HS 578T breast, 44.6%; in the assay on NCI/ADR-RES ovarian it was 74.6%; in the assay on T-47D breast, 13.5%; with BT-549 breast, 67.3%; with MDA-MB-435 melanoma, 54.4%. The growth with SW-620 colon was 40.5%; with MCF7 breast, 25.4%; in the assay with HCT-116 colon, 36.8%; in the assay with HCC-2998 colon, 21.6%; with KM12 colon, 19.6%.
